Results taken from PubChem BioAssay (EPA / NIEHS).
Inconclusive results are not listed. Active and inactive are the calls of the source. How the source made its calls: active means hit-call score of the fitted dose curve at least 0.9, where 1 is the maximum; inconclusive means response in the unintended direction; inactive means score below 0.9.

What was measured:
[1] = biological target: human Peroxisome Proliferator-activated Receptor alpha (PPARa), PPARA (gene 5465) (UniProt Q07869); experiment: ATG_PPARa_TRANS: Attagene TRANS-FACTORIAL HepG2 Assay for human Peroxisome Proliferator-activated Receptor alpha (PPARa) (AID 2283001);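 on AC50: potency for gain of reporter signal over DMSO so agonist or activator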
Sequence of human Peroxisome Proliferator-activated Receptor alpha (PPARa), PPARA (gene 5465) (Q07869 whole entry, looked up, the tested form may be a part): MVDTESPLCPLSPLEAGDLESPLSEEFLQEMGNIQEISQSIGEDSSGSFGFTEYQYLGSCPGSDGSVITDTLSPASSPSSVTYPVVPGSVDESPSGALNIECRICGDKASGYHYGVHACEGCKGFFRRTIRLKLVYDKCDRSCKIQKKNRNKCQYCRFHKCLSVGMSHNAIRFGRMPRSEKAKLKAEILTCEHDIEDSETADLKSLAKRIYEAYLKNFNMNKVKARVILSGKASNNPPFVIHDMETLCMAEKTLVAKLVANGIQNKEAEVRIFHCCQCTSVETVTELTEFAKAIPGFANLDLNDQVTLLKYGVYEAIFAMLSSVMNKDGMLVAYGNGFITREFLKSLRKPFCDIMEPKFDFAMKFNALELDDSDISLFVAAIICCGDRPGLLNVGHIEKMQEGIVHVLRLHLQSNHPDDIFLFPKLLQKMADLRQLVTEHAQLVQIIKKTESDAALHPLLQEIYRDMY
In short: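 HepG2 cells transiently transfected with multiplexed GAL4-UAS reporters driven by exogenous chimeric NR-Gal4 proteins; reporter mRNA measured after 24 h dosing. Read-out by RT-PCR, 6-FAM labelling, HpaI digestion and capillary electrophoresis; gain of signal versus DMSO.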

[2] = biological target: Peroxisome proliferator-activated receptor gamma (Homo sapiens) (UniProt P37231); experiment: ATG_PPARg_TRANS: Attagene TRANS-FACTORIAL HepG2 Assay for human Peroxisome Proliferator-activated Receptor-gamma (PPARg) (AID 2283007)
Sequence of Peroxisome proliferator-activated receptor gamma (Homo sapiens) (P37231 whole entry, looked up, the tested form may be a part): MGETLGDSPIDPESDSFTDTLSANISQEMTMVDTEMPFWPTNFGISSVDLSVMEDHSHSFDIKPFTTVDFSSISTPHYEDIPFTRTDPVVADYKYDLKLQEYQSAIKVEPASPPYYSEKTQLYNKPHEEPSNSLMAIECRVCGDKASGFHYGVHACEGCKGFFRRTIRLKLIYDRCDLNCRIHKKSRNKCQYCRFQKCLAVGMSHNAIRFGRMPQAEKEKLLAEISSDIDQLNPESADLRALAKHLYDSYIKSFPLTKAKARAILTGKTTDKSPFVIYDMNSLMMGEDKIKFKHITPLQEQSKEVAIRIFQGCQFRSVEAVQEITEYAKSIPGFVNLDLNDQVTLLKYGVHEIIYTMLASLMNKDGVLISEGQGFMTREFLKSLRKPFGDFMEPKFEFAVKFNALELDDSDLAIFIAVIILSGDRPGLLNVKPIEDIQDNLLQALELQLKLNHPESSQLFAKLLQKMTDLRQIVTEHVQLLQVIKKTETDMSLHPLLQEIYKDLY
In short: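 Chimeric NR-Gal4 transactivation is measured in transiently transfected HepG2 cells by reporter mRNA induction at 24 h. Detection uses RT-PCR with fluorescent labelling and capillary electrophoresis; DMSO defines baseline.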

[3] = biological target: Nuclear receptor subfamily 1 group I member 2 (Homo sapiens) (UniProt O75469); experiment: ATG_PXR_TRANS: Attagene TRANS-FACTORIAL HepG2 Assay for human Pregnane X Receptor (PXR) (AID 2283008)
Sequence of Nuclear receptor subfamily 1 group I member 2 (Homo sapiens) (O75469 whole entry, looked up, the tested form may be a part): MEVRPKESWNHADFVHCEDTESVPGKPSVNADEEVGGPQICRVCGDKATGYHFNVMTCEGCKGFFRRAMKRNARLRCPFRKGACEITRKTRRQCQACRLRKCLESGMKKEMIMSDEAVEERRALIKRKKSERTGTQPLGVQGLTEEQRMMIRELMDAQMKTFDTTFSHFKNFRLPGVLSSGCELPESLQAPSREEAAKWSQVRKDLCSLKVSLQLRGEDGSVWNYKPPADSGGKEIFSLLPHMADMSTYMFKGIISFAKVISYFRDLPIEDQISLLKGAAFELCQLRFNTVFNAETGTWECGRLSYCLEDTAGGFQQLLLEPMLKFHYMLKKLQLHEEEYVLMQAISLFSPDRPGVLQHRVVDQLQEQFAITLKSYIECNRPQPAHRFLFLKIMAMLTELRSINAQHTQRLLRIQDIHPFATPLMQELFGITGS
In short: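 HepG2 cells transiently transfected with multiple reporter units, here a PXR-GAL4 chimera driving a GAL4-UAS reporter; 24 h compound exposure. Reporter mRNA measured by RT-PCR, FAM labelling and capillary electrophoresis; gain of signal fitted against DMSO baseline.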

[4] = biological target: human RAR-related Orphan Receptor beta (RORb), RORB (gene 6096) (UniProt Q92753); experiment: ATG_RORb_TRANS: Attagene TRANS-FACTORIAL HepG2 Assay for human RAR-related Orphan Receptor beta (RORb) (AID 2283010)
Sequence of human RAR-related Orphan Receptor beta (RORb), RORB (gene 6096) (Q92753 whole entry, looked up, the tested form may be a part): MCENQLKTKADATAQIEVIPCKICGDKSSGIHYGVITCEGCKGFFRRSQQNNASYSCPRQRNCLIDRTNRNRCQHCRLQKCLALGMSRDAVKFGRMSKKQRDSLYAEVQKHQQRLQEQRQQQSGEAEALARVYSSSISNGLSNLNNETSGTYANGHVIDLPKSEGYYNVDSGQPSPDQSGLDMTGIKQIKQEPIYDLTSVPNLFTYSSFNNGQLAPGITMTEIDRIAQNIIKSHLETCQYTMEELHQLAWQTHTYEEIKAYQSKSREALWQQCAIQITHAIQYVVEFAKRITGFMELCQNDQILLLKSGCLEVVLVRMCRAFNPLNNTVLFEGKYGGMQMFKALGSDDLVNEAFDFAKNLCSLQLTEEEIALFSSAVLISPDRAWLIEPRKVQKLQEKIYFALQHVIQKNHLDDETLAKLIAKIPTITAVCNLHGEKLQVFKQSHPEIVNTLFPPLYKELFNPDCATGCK
In short: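 HepG2 cells transiently transfected with GAL4-UAS reporter units expressing chimeric NR-Gal4 protein; reporter mRNA measured 24 h after dosing by RT-PCR, 6-FAM labelling and capillary electrophoresis. Gain-of-signal fitted relative to DMSO baseline.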

[5] = biological target: Retinoic acid receptor RXR-alpha (Homo sapiens) (UniProt P19793); experiment: ATG_RXRa_TRANS: Attagene TRANS-FACTORIAL HepG2 Assay for human Retinoid X Receptor alpha (RXRa) (AID 2283012)
Sequence of Retinoic acid receptor RXR-alpha (Homo sapiens) (P19793 whole entry, looked up, the tested form may be a part): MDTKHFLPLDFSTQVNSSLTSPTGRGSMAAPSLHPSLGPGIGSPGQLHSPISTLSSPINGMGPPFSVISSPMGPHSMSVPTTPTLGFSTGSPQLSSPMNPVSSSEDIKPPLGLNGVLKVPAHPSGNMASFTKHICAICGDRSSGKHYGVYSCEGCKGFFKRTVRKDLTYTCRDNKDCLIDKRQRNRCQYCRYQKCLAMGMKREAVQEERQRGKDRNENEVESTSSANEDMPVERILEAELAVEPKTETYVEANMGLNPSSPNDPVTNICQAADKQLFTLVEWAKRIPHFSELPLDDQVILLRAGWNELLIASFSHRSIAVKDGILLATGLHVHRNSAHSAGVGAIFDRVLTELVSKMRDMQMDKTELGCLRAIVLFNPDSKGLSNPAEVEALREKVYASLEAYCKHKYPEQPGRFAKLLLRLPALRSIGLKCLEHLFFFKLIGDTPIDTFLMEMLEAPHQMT
In short: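 HepG2 cells transiently transfected with GAL4-UAS reporter units and chimeric RXRa-Gal4 protein, treated 24 h. Reporter mRNA measured by RT-PCR, fluorescent labelling, HpaI digestion and capillary electrophoresis. Induction fitted against DMSO.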

[6] = biological target: human Retinoid X Receptor beta (RXRb), RXRB (gene 6257) (UniProt P28702); experiment: ATG_RXRb_TRANS: Attagene TRANS-FACTORIAL HepG2 Assay for human Retinoid X Receptor beta (RXRb) (AID 2283013)
Sequence of human Retinoid X Receptor beta (RXRb), RXRB (gene 6257) (P28702 whole entry, looked up, the tested form may be a part): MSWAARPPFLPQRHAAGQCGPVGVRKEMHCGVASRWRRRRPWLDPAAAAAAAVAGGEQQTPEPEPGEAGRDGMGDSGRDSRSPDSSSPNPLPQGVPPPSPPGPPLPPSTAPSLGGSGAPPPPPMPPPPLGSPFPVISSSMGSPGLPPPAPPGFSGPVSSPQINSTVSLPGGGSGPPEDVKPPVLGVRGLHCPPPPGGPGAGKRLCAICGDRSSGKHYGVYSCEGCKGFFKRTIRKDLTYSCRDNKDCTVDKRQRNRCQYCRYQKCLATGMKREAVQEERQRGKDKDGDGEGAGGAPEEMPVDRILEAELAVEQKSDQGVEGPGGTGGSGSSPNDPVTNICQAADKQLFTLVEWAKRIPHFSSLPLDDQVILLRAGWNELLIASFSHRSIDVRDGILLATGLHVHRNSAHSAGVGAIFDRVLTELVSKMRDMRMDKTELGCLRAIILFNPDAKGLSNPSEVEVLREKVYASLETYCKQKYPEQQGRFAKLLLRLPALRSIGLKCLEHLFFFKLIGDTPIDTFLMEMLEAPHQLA
In short: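 HepG2 cells were transiently transfected with multiplexed GAL4-UAS reporters and a chimeric RXRb-Gal4 construct, then exposed for 24 h. Reporter mRNA was quantified by RT-PCR, FAM labeling, HpaI digestion and capillary electrophoresis; gain of signal was scored against DMSO.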

[7] = biological target: human Peroxisome Proliferator-activated Receptor delta (PPARd), PPARD (gene 5467) (UniProt Q03181); experiment: ATG_PPARd_TRANS: Attagene TRANS-FACTORIAL HepG2 Assay for human Peroxisome Proliferator-activated Receptor delta (PPARd) (AID 2283002)
Sequence of human Peroxisome Proliferator-activated Receptor delta (PPARd), PPARD (gene 5467) (Q03181 whole entry, looked up, the tested form may be a part): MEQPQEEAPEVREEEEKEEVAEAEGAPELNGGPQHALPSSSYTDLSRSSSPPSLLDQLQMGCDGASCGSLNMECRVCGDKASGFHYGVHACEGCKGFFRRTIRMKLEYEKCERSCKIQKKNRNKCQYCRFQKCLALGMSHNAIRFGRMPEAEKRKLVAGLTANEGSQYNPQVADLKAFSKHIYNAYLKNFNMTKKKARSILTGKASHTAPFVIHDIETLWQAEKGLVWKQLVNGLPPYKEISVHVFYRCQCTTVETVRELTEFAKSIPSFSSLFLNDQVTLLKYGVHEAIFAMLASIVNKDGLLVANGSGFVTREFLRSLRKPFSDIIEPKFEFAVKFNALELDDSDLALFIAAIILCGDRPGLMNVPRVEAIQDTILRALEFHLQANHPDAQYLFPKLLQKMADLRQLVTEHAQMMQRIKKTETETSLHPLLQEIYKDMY
In short: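 Read-out: reporter mRNA induction, quantified by fluorescent RT-PCR products resolved by capillary electrophoresis. Human HepG2 liver cells carried transiently transfected Gal4-UAS reporter constructs with chimeric NR-Gal4 fusions. Cells were dosed for 24 h; DMSO served as baseline.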

[8] = biological target: human Thyroid Receptor alpha (THRa1), THRA (gene 7067) (UniProt P10827); experiment: ATG_THRa1_TRANS: Attagene TRANS-FACTORIAL HepG2 Assay for human Thyroid Receptor alpha (THRa1) (AID 2283014)
In short: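 First, HepG2 cells receive multiple GAL4-UAS reporter units and the chimeric receptor. They are then dosed for 24 h, after which RNA is reverse-transcribed, amplified, labelled, HpaI-cut and sized by capillary electrophoresis; gain relative to DMSO is scored.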

[9] = biological target: human RAR-related Orphan Receptor gamma (RORg), RORC (gene 6097) (UniProt P51449); experiment: ATG_RORg_TRANS: Attagene TRANS-FACTORIAL HepG2 Assay for human RAR-related Orphan Receptor gamma (RORg) (AID 2283011)
Sequence of human RAR-related Orphan Receptor gamma (RORg), RORC (gene 6097) (P51449 whole entry, looked up, the tested form may be a part): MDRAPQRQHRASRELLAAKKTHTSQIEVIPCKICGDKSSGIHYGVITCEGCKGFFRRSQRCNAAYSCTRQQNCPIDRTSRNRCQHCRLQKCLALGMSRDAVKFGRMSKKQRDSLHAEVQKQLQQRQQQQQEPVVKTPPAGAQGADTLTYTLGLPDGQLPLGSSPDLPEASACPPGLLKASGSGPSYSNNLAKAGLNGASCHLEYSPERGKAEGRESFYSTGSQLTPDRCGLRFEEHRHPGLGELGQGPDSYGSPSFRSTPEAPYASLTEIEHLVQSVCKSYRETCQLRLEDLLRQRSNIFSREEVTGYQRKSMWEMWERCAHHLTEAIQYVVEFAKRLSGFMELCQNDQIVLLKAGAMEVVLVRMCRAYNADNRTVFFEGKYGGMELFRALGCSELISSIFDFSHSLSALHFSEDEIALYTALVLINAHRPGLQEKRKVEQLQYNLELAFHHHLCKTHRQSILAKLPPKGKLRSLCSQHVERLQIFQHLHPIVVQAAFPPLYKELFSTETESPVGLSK
In short: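 Activity is scored as increase in GAL4-UAS reporter mRNA over DMSO, detected by fluorescent RT-PCR and capillary electrophoresis in HepG2 cells transiently expressing a RORg-Gal4 chimera, 24 h after dosing.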

[10] = biological target: human Retinoic Acid Receptor gamma (RARg), RARG (gene 5916) (UniProt P13631); experiment: ATG_RARg_TRANS: Attagene TRANS-FACTORIAL HepG2 Assay for human Retinoic Acid Receptor gamma (RARg) (AID 2283009)
Sequence of human Retinoic Acid Receptor gamma (RARg), RARG (gene 5916) (P13631 whole entry, looked up, the tested form may be a part): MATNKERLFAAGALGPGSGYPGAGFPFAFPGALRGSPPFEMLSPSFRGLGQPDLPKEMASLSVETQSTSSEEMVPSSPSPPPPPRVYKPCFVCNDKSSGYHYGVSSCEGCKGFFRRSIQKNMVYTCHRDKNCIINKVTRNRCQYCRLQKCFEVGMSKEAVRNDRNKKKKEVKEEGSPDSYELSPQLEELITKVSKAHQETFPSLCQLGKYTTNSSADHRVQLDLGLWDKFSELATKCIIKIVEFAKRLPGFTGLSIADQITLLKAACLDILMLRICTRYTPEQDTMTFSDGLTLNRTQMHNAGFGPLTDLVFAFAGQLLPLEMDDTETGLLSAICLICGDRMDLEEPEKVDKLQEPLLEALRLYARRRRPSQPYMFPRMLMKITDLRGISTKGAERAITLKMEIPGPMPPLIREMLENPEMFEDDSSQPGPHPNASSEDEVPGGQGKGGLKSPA
In short: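 HepG2 transiently transfected with GAL4-UAS reporter units and chimeric NR-Gal4 constructs; 24 h compound exposure. Reporter mRNA quantified by RT-PCR, FAM labeling, HpaI digestion and capillary electrophoresis; gain-of-signal versus DMSO.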

[11] = biological target: human Retinoic Acid Receptor beta (RARb), RARB (gene 5915) (UniProt P10826); experiment: ATG_RARb_TRANS: Attagene TRANS-FACTORIAL HepG2 Assay for human Retinoic Acid Receptor beta (AID 2283004)
Sequence of human Retinoic Acid Receptor beta (RARb), RARB (gene 5915) (P10826 whole entry, looked up, the tested form may be a part): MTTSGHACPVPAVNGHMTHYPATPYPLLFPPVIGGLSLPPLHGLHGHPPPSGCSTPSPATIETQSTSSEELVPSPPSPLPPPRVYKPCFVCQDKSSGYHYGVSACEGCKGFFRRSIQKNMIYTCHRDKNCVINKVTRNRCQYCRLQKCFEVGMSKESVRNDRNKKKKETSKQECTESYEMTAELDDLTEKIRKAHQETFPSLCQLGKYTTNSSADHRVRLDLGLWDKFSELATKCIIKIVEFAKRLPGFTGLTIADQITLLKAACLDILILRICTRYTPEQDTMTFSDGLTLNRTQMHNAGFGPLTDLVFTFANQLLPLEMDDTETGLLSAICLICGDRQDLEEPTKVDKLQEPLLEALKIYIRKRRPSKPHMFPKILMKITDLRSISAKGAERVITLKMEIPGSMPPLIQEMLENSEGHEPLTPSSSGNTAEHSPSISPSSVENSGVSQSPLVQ
In short: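 HepG2, transient MRTU transfection, NR–Gal4 chimera, 24 h treatment; RT-PCR plus CE fluorescence detection of reporter mRNA; gain of signal vs DMSO.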

[12] = biological target: Retinoic acid receptor alpha (Homo sapiens) (UniProt P10276); experiment: ATG_RARa_TRANS: Attagene TRANS-FACTORIAL HepG2 Assay for human Retinoic Acid Receptor alpha (RARa) (AID 2283005)
In short: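 HepG2 transiently transfected with multiplex GAL4-UAS reporter units including a human RARa–GAL4 chimera; 24 h compound exposure. Reporter mRNA quantified by RT-PCR, 6-FAM labeling and capillary electrophoresis; gain of signal versus DMSO.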

Measured: AC50

COc1cc(OC)c2ccc(=O)oc2c1
inactive: [1] | [2] | [3] | [4] | [5] | [6]

CCCCCCC(C)O (stereo unspecified)
inactive: [1] | [7] | [2] | [3] | [5] | [6]

C=CCOC(=O)/C=C\C(=O)OCC=C
inactive: [7] | [5] | [6] | [8]
active: [1] 27.5 µM | [2] 1.96 µM

CCCCCCCCCOS(=O)(=O)O
active: [2] 30.6 µM
inactive: [1] | [3]

CCCCCc1cccc(=O)o1
active: [2] 10.6 µM
inactive: [1] | [7] | [3] | [5] | [6] | [8]

O=C(OCc1ccccc1)c1ccccc1O
active: [6] 50.1 µM
inactive: [1] | [7] | [4] | [5] | [8]

CCOCC(C)O (stereo unspecified)
inactive: [1] | [7] | [4] | [9]

CC1=CC[C@@H](C(C)(C)O)CC1
inactive: [1] | [7] | [2] | [3] | [4] | [6] | [8]

CCOC(=O)COC(=O)c1ccccc1C(=O)OCC
inactive: [1] | [2]

COc1ccc(OC)cc1
inactive: [1] | [7] | [2] | [9]

OCCCO
inactive: [1] | [7] | [3] | [10] | [6] | [8]

CC1=C(C=O)C(C)(C)CCC1
inactive: [1] | [2] | [4] | [9] | [8]
active: [3] 2.61 µM

CC1COC(=O)O1 (stereo unspecified)
inactive: [1] | [2]

CCCCC/C=C\C=C\C(=O)OCC
inactive: [1] | [7] | [5]
active: [2] 28.5 µM | [3] 5.19 µM

CC(=O)c1ccc2ccccc2c1
not listed: [7] | [10] | [11] | [12]
inactive: all other assays above

S=c1[nH][nH]c(=S)s1
inactive: [1] | [7] | [9] | [5] | [6] | [8]

CN(C)C(=O)Nc1ccccc1
inactive: [1] | [7] | [2] | [3] | [9] | [8]

O=C1CCCCCCCCCCCC(=O)OCCO1
inactive: [2] | [3] | [4] | [9]
active: [1] 54.3 µM

CC(=O)OC(C)(C)C
not listed: [4] | [10] | [11] | [12]
inactive: all other assays above

O=C(O)CS
inactive: [1] | [3] | [10] | [4]

NC(=O)NC(N)=O
inactive: [7] | [11] | [3] | [10] | [5] | [6]

CC(=O)Oc1c(C)c(C)c2c(c1C)CC[C@@](C)(CCC[C@H](C)CCC[C@H](C)CCCC(C)C)O2
not listed: [1] | [4] | [5] | [10]
inactive: all other assays above

CCCC(O)C(CC)CO (stereo unspecified)
inactive: [7]

CCO[Si](CCC#N)(OCC)OCC
inactive: [1] | [2] | [3] | [9] | [8]

C[C@H](CCC(=O)O)[C@H]1CC[C@H]2[C@@H]3CC[C@@H]4C[C@H](O)CC[C@]4(C)[C@H]3CC[C@]12C
active: [7] 54.1 µM | [2] 29.1 µM | [3] 8.67 µM
inactive: [4] | [9] | [5]

O=S(=O)(O)c1cc(S(=O)(=O)O)c2c(N=Nc3ccccc3)c(O)ccc2c1
inactive: [1] | [3] | [4] | [5] | [8]

CC(=O)CC(=O)N(C)C
inactive: [1] | [4] | [9] | [5]

C=C(C)C(=O)OCCC(C)OC(=O)C(=C)C (stereo unspecified)
active: [2] 47 µM
inactive: [1] | [3] | [6]

C=CC(O)CCCCC (stereo unspecified)
inactive: [1] | [2] | [3] | [8]

CCCCCCCCOS(=O)(=O)O
active: [2] 47.6 µM | [6] 100 µM
inactive: [1] | [9] | [5]

CNC(=C[N+](=O)[O-])NCCSCc1ccc(CN(C)C)o1
not listed: [1] | [6] | [8] | [12]
inactive: all other assays above

NC(=O)c1cnccn1
inactive: [1] | [5] | [6]

CC/C=C\CCOC(=O)C(C)C
inactive: [7] | [12] | [2] | [4] | [6]

CC(C)=CCCC(C)=CC(=O)O
inactive: [1] | [3] | [9] | [6]
active: [2] 57.3 µM
